PubChem BioAssay (NCATS)
A number with no mark means an inactive call. Records with an inconclusive call do not appear. Activity calls are given as the source filed them. Calls come from the whole dose curve; as a rule, active = well fitted curve in the direction sought with a large enough effect; inconclusive = small, poorly fitted or top-dose-only effect, or another doubt; inactive = no such curve, though single readings can be large; an effect the other way counts as inactive or inconclusive.

test system: not listed separately; experiment: Confirmation and Secondary Assay for Modulators of Hemoglobin Beta Chain Splicing at IVS2 705 locus (AID 930); conditions: HeLa EGFP-705 splicing reporter, GFP fluorescence, 48 h; series mostly up to 46.1 µM; activation: at the top concentration;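 note: HeLa cells stably expressing the EGFP-705 splicing reporter; GFP fluorescence per well restored by corrected splicing of the IVS2-705 intron in EGFP; % of control where 0% means no effect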
Method in brief: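 Per-well GFP, captured at 1 x 8 µm resolution with 488 nm excitation, served as the read-out for HeLa EGFP-705 cells incubated 2 days with test compound versus DMSO.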

Row | Structure (SMILES) | activation
1 | O=c1[nH]c2cc(Cl)c(Cl)cc2[nH]c1=O | 0.592%
2 | NCCCS(=O)(=O)O | 3.48%
3 | O=C(O)c1cc(=O)c2ccccc2[nH]1 | -0.148%

target: Muscarinic acetylcholine receptor M1 (Rattus norvegicus) (UniProt P08482); experiment: qHTS Assay for Antagonists of Acetylcholine Muscarinic M1 Receptor: Kinetic Measurement of Intracellular Calcium Response (AID 943); conditions: M1-expressing cells, kinetic intracellular calcium fluorescence; series mostly up to 35.3 µM; activity change, negative = inhibition: at the top concentration; note: nearly all actives have a fitted effect of over 75% in size; note: potency is the fitted concentration of half-maximal effect;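 for activity change, negative = inhibition: Fluo-4 calcium signal as peak divided by basal fluorescence over 4 min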
Sequence (P08482 whole entry, looked up): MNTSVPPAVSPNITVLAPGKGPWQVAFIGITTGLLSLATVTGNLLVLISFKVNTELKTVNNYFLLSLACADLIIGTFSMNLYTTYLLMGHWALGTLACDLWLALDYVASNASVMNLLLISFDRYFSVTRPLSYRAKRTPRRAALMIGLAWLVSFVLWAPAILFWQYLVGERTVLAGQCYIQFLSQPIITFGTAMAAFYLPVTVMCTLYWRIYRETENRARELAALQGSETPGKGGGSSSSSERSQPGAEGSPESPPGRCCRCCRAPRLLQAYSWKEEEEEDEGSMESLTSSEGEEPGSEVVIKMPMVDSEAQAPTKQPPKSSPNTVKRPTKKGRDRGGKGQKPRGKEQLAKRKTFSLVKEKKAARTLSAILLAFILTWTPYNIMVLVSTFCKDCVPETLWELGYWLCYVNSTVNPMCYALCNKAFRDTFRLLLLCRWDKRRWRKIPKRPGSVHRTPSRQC
Method in brief: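 Intracellular calcium flux, recorded with Fluo-4 in a kinetic plate reader, served as signal; the response to carbachol at EC80 (100 nM final) was taken as maximal over minimal fluorescence after a 10 min compound pre-incubation in rat M1-CHO cells.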

Row | Structure (SMILES) | activity change, negative = inhibition | Potency
4 | O=c1[nH]c2cc(Cl)c(Cl)cc2[nH]c1=O | -17.9% | –
5 | NCCCS(=O)(=O)O | -16.6% | –
6 | CN(C)C(N)=NCCC[C@H](N)C(=O)O | -29.1% | –
7 | CC1(C)CCC=[N+]1[O-] | -38.6% | –
8 | CCN1/C(=C/C(C)=O)Sc2ccc(OC)cc21 | -38.1% | –
9 | c1ccc(-c2ccccn2)nc1 | -43.5% | –
10 | N[C@@H](CC(=O)O)C(=O)O | -40.7% | –
11 | CCCCCCCC/C=C\CCCCCCCC(=O)NCCO | -36.5% | –
12 | O=S(=O)(c1cccc2c(I)cccc12)N1CCCNCC1 | -9.24% | –
13 | C[N+]1(C)CCC(OC(=O)C(c2ccccc2)c2ccccc2)CC1 | – | 15.8 nM (active)
14 | CC(=O)SCC[N+](C)(C)C | 34% | –
15 | O=c1[nH]c2cc(C(F)(F)F)ccc2n1-c1cc(C(F)(F)F)ccc1O | -18.5% | –
16 | C[N+](C)(CCCCCC[N+](C)(C)CCCN1C(=O)c2cccc3cccc(c23)C1=O)CCCN1C(=O)c2cccc3cccc(c23)C1=O | – | 398 nM (active)
17 | NC(=O)C(=O)O | -34.4% | –
18 | NC[C@@H]1O[C@H](C23CC4CC(CC(C4)C2)C3)Cc2c1ccc(O)c2O | 12.6% | –
19 | O=C(Nc1cccc(C(=O)Nc2ccc(S(=O)(=O)O)c3cc(S(=O)(=O)O)cc(S(=O)(=O)O)c23)c1)Nc1cccc(C(=O)Nc2ccc(S(=O)(=O)O)c3cc(S(=O)(=O)O)cc(S(=O)(=O)O)c23)c1 | -22.7% | –
20 | CN1CCc2cc(NC(=O)Nc3cccnc3)ccc21 | -32.1% | –

target: Muscarinic acetylcholine receptor M1 (Rattus norvegicus) (UniProt P08482); experiment: qHTS Assay for Antagonists of Acetylcholine Muscarinic M1 Receptor: Measurement of IP-One Response (AID 944); conditions: CHO-M1 cells, IP-One HTRF, antagonist mode; series mostly up to 46.1 µM; activity change, negative = inhibition: at the top concentration; note: nearly all actives have a fitted effect of over 75% in size; note: potency is the fitted concentration of half-maximal effect
Method in brief: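 Steps: plate transfected CHO-M1 cells overnight; add test compound, 10 min; add carbachol (200 nM, EC80) in stimulation buffer with LiCl; incubate 30 min; add labelled IP1 tracer and anti-IP1 antibody in lysis buffer; read HTRF after 10 min.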

Row | Structure (SMILES) | activity change, negative = inhibition | Potency
21 | O=c1[nH]c2cc(Cl)c(Cl)cc2[nH]c1=O | -29% | –
22 | Clc1ccc(N2CCN(Cc3c[nH]c4ncccc34)CC2)cc1 | -41.9% | –
23 | NCCCS(=O)(=O)O | -29.1% | –
24 | NCCCCCCCCCCN | -38.6% | –
25 | CN(C)c1nc(N)c(C(=O)N=C(N)N)nc1Cl | -45.9% | –
26 | CN(C)C(N)=NCCC[C@H](N)C(=O)O | -23.7% | –
27 | NCCNC(=O)c1ncsc1-c1cccc(F)c1 | -27.3% | –
28 | CC1(C)CCC=[N+]1[O-] | – | 11200 nM (active)
29 | NO | -13.1% | –
30 | CN1CCc2ccccc2Cc2[nH]c3ccccc3c2CC1 | – | 15800 nM (active)
31 | CCN1/C(=C/C(C)=O)Sc2ccc(OC)cc21 | -48.8% | –
32 | c1ccc(-c2ccccn2)nc1 | 2.53% | –
33 | N[C@@H](CC(=O)O)C(=O)O | -14.8% | –
34 | CCCCCCCC/C=C\CCCCCCCC(=O)NCCO | -16.7% | –
35 | O=S(=O)(c1cccc2c(I)cccc12)N1CCCNCC1 | 35% | –
36 | C[N+]1(C)CCC(OC(=O)C(c2ccccc2)c2ccccc2)CC1 | – | 11.2 nM (active)
37 | CC(=O)SCC[N+](C)(C)C | -52.9% | –
38 | O=c1[nH]c2cc(C(F)(F)F)ccc2n1-c1cc(C(F)(F)F)ccc1O | -11.9% | –
39 | C[N+](C)(CCCCCC[N+](C)(C)CCCN1C(=O)c2cccc3cccc(c23)C1=O)CCCN1C(=O)c2cccc3cccc(c23)C1=O | – | 398 nM (active)
40 | NC(=O)C(=O)O | -12.5% | –
41 | NC[C@@H]1O[C@H](C23CC4CC(CC(C4)C2)C3)Cc2c1ccc(O)c2O | -17.9% | –
42 | O=C(O)c1cc(=O)c2ccccc2[nH]1 | -11.7% | –
43 | Cn1c(=O)c2[nH]c(-c3ccccc3)nc2n(C)c1=O | -21.1% | –
44 | COc1ccc(/C=C/C(=O)Nc2ccccc2C(=O)O)cc1OC | -2.76% | –
